# According to PMC8384837, “Expanding the binding specificity for RNA recognition by a PUF domain”:
# Numbering of substitutions follows the chain as printed.
# Tests used:
# Test in all cases: yeast three-hybrid, YBZ-1, SC-Leu-His + 0.5 mM 3-AT, 4 days
# Details in all cases: tags: N-Gal4 AD-HA kept; label: inside an RPR1-promoter hybrid RNA with tandem MS2 sites; ssRNA
# PUM1 PUF domain R5-KPV = PUM1 PUF domain R5-KPV (Homo sapiens, UniProt Q14671 828-1176, C1007K;R1008P;Q1011V)
# Method in brief: (§1)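 A centromeric plasmid in strain YBZ-1 co-expressed Pumilio-1 PUF domain libraries, randomized at the three base-contacting residues of each repeat, with matching RNA elements; the strain carries a LexA–MS2 coat fusion and a HIS3 reporter. After four days on SC-Leu (input) or SC-Leu-His + 0.5 mM 3-AT (selection), the repeat regions were PCR-amplified and Illumina-sequenced. The interaction score is the log change in variant frequency from input to selection, using log2 and a pseudocount of 1 where absent.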
# PUM1 PUF domain R5-RKG = PUM1 PUF domain R5-RKG (Homo sapiens, UniProt Q14671 828-1176, C1007R;R1008K;Q1011G)
# Method in brief: as §1
# PUM1 PUF domain R5-SRK = PUM1 PUF domain R5-SRK (Homo sapiens, UniProt Q14671 828-1176, C1007S;Q1011K)
# Method in brief: as §1
# PUM1 PUF domain R8-GFR = PUM1 PUF domain R8-GFR (Homo sapiens, UniProt Q14671 828-1176, N1122G;Y1123F;Q1126R)
# Method in brief: as §1
# PUM1 PUF domain R5-SRV = PUM1 PUF domain R5-SRV (Homo sapiens, UniProt Q14671 828-1176, C1007S;Q1011V)
# Method in brief: as §1
# PUM1 PUF domain R6-CFR = target: T1, PUM1 PUF domain R6-CFR (Homo sapiens, UniProt Q14671 828-1176, N1043C;Y1044F;Q1047R)
# T1 sequence: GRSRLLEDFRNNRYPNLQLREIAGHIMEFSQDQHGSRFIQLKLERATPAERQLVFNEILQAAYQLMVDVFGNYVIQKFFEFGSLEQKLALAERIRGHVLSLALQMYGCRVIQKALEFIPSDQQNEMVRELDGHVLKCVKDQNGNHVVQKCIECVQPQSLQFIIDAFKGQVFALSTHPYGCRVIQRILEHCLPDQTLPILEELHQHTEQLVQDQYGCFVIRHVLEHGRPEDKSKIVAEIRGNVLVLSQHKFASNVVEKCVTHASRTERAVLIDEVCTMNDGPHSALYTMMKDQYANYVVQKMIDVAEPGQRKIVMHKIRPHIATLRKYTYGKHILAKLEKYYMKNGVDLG
# Method in brief: as §1
# PUM1 PUF domain R3-WFS = PUM1 PUF domain R3-WFS (Homo sapiens, UniProt Q14671 828-1176, C935W;R936F;Q939S)
# Method in brief: as §1
# PUM1 PUF domain R5-PLD = PUM1 PUF domain R5-PLD (Homo sapiens, UniProt Q14671 828-1176, C1007P;R1008L;Q1011D)
# Method in brief: as §1
# PUM1 PUF domain R3-LYE = PUM1 PUF domain R3-LYE (Homo sapiens, UniProt Q14671 828-1176, C935L;R936Y;Q939E)
# Method in brief: as §1
# PUM1 PUF domain R6-LFG = target: T2, PUM1 PUF domain R6-LFG (Homo sapiens, UniProt Q14671 828-1176, N1043L;Y1044F;Q1047G)
# T2 sequence: T1 sequence with C216L, R220G
# Method in brief: as §1
sequence,measurement,setting,value
GGCUAGAACUAGUGGAUCCCCCGGCGCCCGGCGGCUCGAGCCCGGGUAAGUGUUAAUAGUCUGCAUGCCGCCGGGCGCCAUGCCUGCAGGUCGACUCUAGAAAACAUG,binding signal,PUM1 PUF domain R5-KPV,1.4 log2 enrichment (interaction score)
same,binding signal,PUM1 PUF domain R5-RKG,2.88 log2 enrichment (interaction score)
same,binding signal,PUM1 PUF domain R5-SRK,5.28 log2 enrichment (interaction score)
GGCUAGAACUAGUGGAUCCCCCGGCGCCCGGCGGCUCGAGCCCGGGUAAGCGUAAAUAGUCUGCAUGCCGCCGGGCGCCAUGCCUGCAGGUCGACUCUAGAAAACAUG,binding signal,PUM1 PUF domain R8-GFR,4.51 log2 enrichment (interaction score)
GGCUAGAACUAGUGGAUCCCCCGGCGCCCGGCGGCUCGAGCCCGGGUAAGUGUGAAUAGUCUGCAUGCCGCCGGGCGCCAUGCCUGCAGGUCGACUCUAGAAAACAUG,binding signal,PUM1 PUF domain R5-SRV,2.79 log2 enrichment (interaction score)
same,binding signal,PUM1 PUF domain R5-SRK,3.42 log2 enrichment (interaction score)
GGCUAGAACUAGUGGAUCCCCCGGCGCCCGGCGGCUCGAGCCCGGGUAAGUGCAAAUAGUCUGCAUGCCGCCGGGCGCCAUGCCUGCAGGUCGACUCUAGAAAACAUG,binding signal,PUM1 PUF domain R6-CFR,6.28 log2 enrichment (interaction score)
GGCUAGAACUAGUGGAUCCCCCGGCGCCCGGCGGCUCGAGCCCGGGUAAGUGUAAUUAGUCUGCAUGCCGCCGGGCGCCAUGCCUGCAGGUCGACUCUAGAAAACAUG,binding signal,PUM1 PUF domain R3-WFS,2.63 log2 enrichment (interaction score)
GGCUAGAACUAGUGGAUCCCCCGGCGCCCGGCGGCUCGAGCCCGGGUAAGUGUAAAUAGUCUGCAUGCCGCCGGGCGCCAUGCCUGCAGGUCGACUCUAGAAAACAUG,binding signal,PUM1 PUF domain R6-CFR,4.59 log2 enrichment (interaction score)
same,binding signal,PUM1 PUF domain R5-PLD,2.61 log2 enrichment (interaction score)
same,binding signal,PUM1 PUF domain R8-GFR,4.66 log2 enrichment (interaction score)
same,binding signal,PUM1 PUF domain R3-LYE,3.76 log2 enrichment (interaction score)
same,binding signal,PUM1 PUF domain R5-RKG,0.47 log2 enrichment (interaction score)
same,binding signal,PUM1 PUF domain R5-SRV,0.54 log2 enrichment (interaction score)
same,binding signal,PUM1 PUF domain R5-SRK,3.38 log2 enrichment (interaction score)
GGCUAGAACUAGUGGAUCCCCCGGCGCCCGGCGGCUCGAGCCCGGGUAAGUGAAAAUAGUCUGCAUGCCGCCGGGCGCCAUGCCUGCAGGUCGACUCUAGAAAACAUG,binding signal,PUM1 PUF domain R6-CFR,4.42 log2 enrichment (interaction score)
same,binding signal,PUM1 PUF domain R6-LFG,5.7 log2 enrichment (interaction score)
GGCUAGAACUAGUGGAUCCCCCGGCGCCCGGCGGCUCGAGCCCGGGUAAGUGUCAAUAGUCUGCAUGCCGCCGGGCGCCAUGCCUGCAGGUCGACUCUAGAAAACAUG,binding signal,PUM1 PUF domain R5-KPV,3.85 log2 enrichment (interaction score)
same,binding signal,PUM1 PUF domain R5-RKG,2 log2 enrichment (interaction score)
same,binding signal,PUM1 PUF domain R5-SRK,2.72 log2 enrichment (interaction score)
